# Screening data (PubChem)
# PostGolgi ctrl: growth inhibition of yeast control strain, primary screen, counter-screen for post-Golgi transport modulator project. efflux-deficient yeast background strain, growth absorbance A615, 16 h. inhibition, % at 10 µM. hit rate 5% among 98,000
# Cav3 T inh: Cav3.2 calcium influx blockers – cell-based, Fluo-4 calcium fluorescence, FDSS, MLSMR library, primary screen; Voltage-dependent T-type calcium channel subunit alpha-1H (Homo sapiens), O95180; Cav3.2-expressing cells; stronger effect = lower value; B-score at 10 µM; hit rate 4% among 100,000; AID 449739, 2010;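 active = single-dose well whose peak fluorescence ratio is a statistical outlier from its plate by either plate-standardised score or position-corrected B-score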
# PostGolgi yeast: phenotypic screen on post-Golgi transport, primary screen; post-Golgi transport phenotypic cell assay; inhibition, % at 10 µM; hit rate 0.9% among 98,000;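 note: yeast cells grown in 1536-well plates; yeast grown about 18 h at 30C before absorbance read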
# TNAP act DEA: human TNAP enzyme activators, primary screen, biochemical, luminescent, intermediate phosphate acceptor level | Alkaline phosphatase, tissue-nonspecific isozyme (Homo sapiens), P05186 | purified TNAP, CDP-star luminescence, 100 mM DEA, 30 min; stronger effect = higher value; scale: 0 levamisole-inhibited, 1 vehicle-only enzyme | activation factor at 20 µM | 64,000 tested, under 10 active | AID 813, 2007;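 active = activation factor of at least 2 at 20 µM, relative to controls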
# Target sequence (P05186 whole entry, looked up): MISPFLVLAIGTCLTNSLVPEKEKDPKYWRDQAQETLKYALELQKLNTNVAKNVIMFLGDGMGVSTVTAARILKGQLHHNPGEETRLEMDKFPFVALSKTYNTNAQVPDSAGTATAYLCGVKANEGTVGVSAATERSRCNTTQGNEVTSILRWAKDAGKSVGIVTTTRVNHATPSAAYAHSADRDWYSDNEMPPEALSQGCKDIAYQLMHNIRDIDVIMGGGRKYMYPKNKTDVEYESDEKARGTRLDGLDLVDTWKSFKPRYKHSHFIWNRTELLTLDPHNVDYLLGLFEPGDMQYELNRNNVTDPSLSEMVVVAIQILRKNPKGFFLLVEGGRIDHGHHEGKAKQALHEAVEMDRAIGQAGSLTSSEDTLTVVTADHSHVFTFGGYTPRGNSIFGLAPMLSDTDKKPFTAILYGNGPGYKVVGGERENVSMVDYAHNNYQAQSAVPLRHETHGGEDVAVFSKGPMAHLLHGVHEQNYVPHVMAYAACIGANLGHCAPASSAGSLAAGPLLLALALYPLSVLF
# Smad3 inh: Smad3/FoxH1 peptide binding inhibitors, primary screen, biochemical, TR-FRET. Mothers against decapentaplegic homolog 3 (Homo sapiens), P84022. TR-FRET Smad3/Dy647-FoxH1 peptide binding, europium anti-His. inhibition, % at 25 µM. hit rate 0.29% among 88,000. AID 630, 2007;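 active = compounds that reduce the energy-transfer binding signal between the protein and its labelled peptide by more than half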
# DAT uptake mod: changed hDAT dopamine uptake under cocaine IC80, either direction, primary screen, cocaine antagonist project, cell-based, LLC-PK1 hDAT, [14C]-dopamine uptake, MLSMR | B-score at 10 µM | LLC-PK1 hDAT cells, [14C]-dopamine uptake with cocaine IC80; actives deviate in either direction | Sodium-dependent dopamine transporter (Homo sapiens), Q01959 | hit rate 1.3% among 110,000;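 active = Z score or B-score, a plate-position-corrected score, falls beyond the plate's 99.7% confidence bounds, in either direction; inactive = both scores lie inside the 99.7% bounds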
# Hits are given with their value; – = inactive; · = not tested or not shown; [ ] = remark or other dose. This is a sample that favours compounds with a hit; in the whole collection about 8.7% have one here. Cut-off read from the data, not from the text of the source, unless noted: active = inhibition above about 30%; inactive = the rest.
SMILES,PostGolgi ctrl,Cav3 T inh,PostGolgi yeast,TNAP act DEA,Smad3 inh,DAT uptake mod
O=C(Oc1c(Cl)cc(Cl)c2ccccc12)N1CCCC1,32.3,–,–,·,–,–
O=C(NCC1CCCO1)C(c1cccs1)N(Cc1cccs1)C(=O)Cn1nnc(-c2cccs2)n1 (configuration not stated),·,-7.1,·,·,–,–
Cc1nn(CC(=O)Nc2sc3c(c2C#N)CCC(C(C)(C)C)C3)c(C)c1[N+](=O)[O-] (configuration not stated),35,–,–,·,·,–
Oc1ccc(Cl)cc1-c1cc(-c2ccccc2Cl)[nH]n1,·,–,·,·,–,–
O=C(/C=C/c1c(Cl)cccc1Cl)N1CCN(c2ncccn2)CC1,–,-4.3,–,·,·,–
O=C(Nc1ccccc1)N1CC=C(c2ccccc2)CC1,–,–,–,–,–,–
CC1=C(C(=O)OC2CCCCCC2)C(c2ccc(C)o2)C2=C(CCCC2=O)N1 (configuration not stated),–,·,–,–,–,·
CC1CCc2nc(N)c(C#N)c(-c3cccnc3)c2C1 (configuration not stated),–,–,–,–,–,–
COC(=O)CCCCCCCCC(=O)Nc1nc2ccccc2s1,–,–,–,·,–,–
O=C(CNC(=O)c1cccs1)NCC(=O)OCc1ccc(Cl)cc1,32,–,–,·,·,–
CCOC(=O)C1CCN(C(=O)c2sc3ncnc(N4CCC(C)CC4)c3c2C)CC1,·,–,·,·,–,2.5
CCOC(=O)C1CCCN(c2nc3ccccc3nc2C(C#N)C(=O)OC(C)COC)C1 (configuration not stated),·,·,·,–,–,·
Cc1nc(SCC(=O)N2CCCc3ccccc32)c2oc3ccccc3c2n1,41,–,–,–,–,–
Cc1cc(C)c2[nH]c(=O)c(CN(CC3CCCO3)C(=O)c3cnccn3)cc2c1 (configuration not stated),–,–,–,–,–,2.53
Cc1ccccc1NC(=O)N1CCCC(c2nc(-c3ccc(C(C)C)cc3)no2)C1 (configuration not stated),–,-4.2,–,–,–,–
O=C(c1ccccn1)N1CCN(C(=O)c2ccccn2)CC1,–,–,–,·,·,–
N#Cc1c(N)nc(SCC(=O)NC2CCCCC2)c(C#N)c1-c1ccc(Cl)cc1,–,–,–,–,–,–
COc1ccc(-n2c(SCC(=O)N3CCCC(C)C3)nnc2-c2cccnc2)cc1 (configuration not stated),–,–,–,–,–,–
CCCCCSc1nc2c(c(=O)[nH]c(=O)n2C)n1CCc1ccccc1,·,–,·,–,–,–
Cc1cc(C)nc(NC2=NCCN2C(=O)Nc2ccc(Cl)c(Cl)c2)n1,·,·,·,–,–,·
CCCCc1ccc(-c2c(C#N)c(N)nc3c2CCCC3)s1,–,–,–,·,·,–
CC(C)OC(=O)CSc1nnc(-c2ccc(Cl)cc2)n1N,–,–,35,–,–,–
CCOc1ccccc1OCCCOc1ccc(C)cc1Br,–,·,–,·,·,·
Clc1ccc(OCCCc2nc(-c3cccnc3)no2)c(Cl)c1,34,–,–,–,–,–
c1csc(CCNc2ncnc3sc4c(c23)CCC4)c1,82.2,·,–,–,–,–
SMILES,PostGolgi ctrl,Cav3 T inh,PostGolgi yeast,TNAP act DEA,Smad3 inh,DAT uptake mod
COC(=O)c1ccc(C)c(NS(=O)(=O)c2ccc(C)c([N+](=O)[O-])c2)c1,–,-5.5,–,·,·,–
N#Cc1ccc(N=c2ssnc2Cl)cc1,–,–,–,·,–,–
O=C(NCCCN1CCOCC1)C1CC(=O)N(CCc2ccccc2)C1 (configuration not stated),–,–,–,–,·,–
COc1ccc(-c2nnc(SCC(=O)Nc3cc(F)ccc3C)o2)cc1,–,-5.6,–,–,–,–
CC(C)(C)c1csc(N(CCC#N)CCC#N)n1,–,–,–,–,–,–
COc1ccc2cc(C3(C)NC(=O)N(CC(=O)NCCC4=CCCCC4)C3=O)ccc2c1 (configuration not stated),–,-7.4,–,·,·,–
COc1ccccc1N=c1scc(-c2ccc3c(c2)NC(=O)CO3)n1CC1CCCO1 (configuration not stated),–,-3.9,–,–,–,–
OC(CSc1c(Cl)cccc1Cl)CN1CCN(c2ccc(F)cc2)CC1 (configuration not stated),37,–,–,·,·,–
O=C(CNC(=O)c1cccs1)NCC(=O)OCc1ccc(Cl)cc1Cl,–,–,–,·,·,–
CCOc1cccc(NC(=O)C2CC(=O)N(C)C(=Nc3ccccc3)S2)c1 (configuration not stated),–,-4.5,–,–,–,–
COC(=O)c1oc2nc(C)cc(C)c2c1N,–,–,–,–,–,–
CCOC(=O)c1nnn(-c2nc(OC)nc(N3CCCCC3)n2)c1-c1ccccc1,–,-6.1,–,·,·,–
CC(=O)NC(CC(=O)Nc1ccc(S(=O)(=O)N2CCCC2)cc1)c1ccccc1 (configuration not stated),–,–,–,–,–,–
CCOc1ccccc1-c1nn2c(Cc3ccccc3)nnc2s1,78.4,–,–,–,–,–
COCCOC(=O)c1c(C)nc(SCC(=O)Nc2cccc3ccccc23)c(C#N)c1-c1ccco1,–,–,–,·,–,-8.2
COC(=O)Nc1ccccc1C(=O)N1CCCCC1,–,–,–,–,–,-2.74
COc1ccc(CCNC(=O)COC(=O)c2ccc(Br)o2)cc1OC,–,–,–,·,·,–
COc1ccc(CCN2CC(C(=O)NCc3ccco3)CC2=O)cc1OC (configuration not stated),33,–,–,·,·,–
COC(=O)CSc1nc2cc3c(cc2cc1C#N)OCO3,–,–,–,–,–,–
CCCCOc1ccc(CSc2n[nH]c(C)n2)cc1,–,–,–,–,–,–
C/C(=N\NC(=O)C1CCCN(S(=O)(=O)c2ccccc2)C1)c1ccncc1 (configuration not stated),–,4.1,–,·,·,–
Fc1ccc(/C=C2\CCCC3=C2Nc2ncnn2C3c2ccc(F)cc2)cc1 (configuration not stated),81,–,–,·,–,–
CCCCOc1ccc(-c2ncc(C(=O)O)c(C)n2)cc1,–,–,44,–,–,–
O=C(Nc1ccccc1)c1nnsc1S(=O)c1ccc(Cl)cc1 (configuration not stated),101.6,–,104.7,·,·,–
Cc1ccccc1CN(c1ccc(C(=O)N2CCc3ccccc3C2)cc1)S(C)(=O)=O,–,–,–,·,–,-3.2
Cc1ccc(Nc2nc(Cl)nc(N(C)C#N)n2)cc1,–,4,–,·,·,–
Cc1nn(CCCC(=O)Nc2sc3c(c2C#N)CCC3)c(C)c1[N+](=O)[O-],–,–,–,·,·,–
O=C(C[n+]1ccc2ccccc2c1)c1ccc2ccc3ccccc3c2c1,·,·,·,·,81,·
